aSyn yeast inh = qHTS of alpha-syn Inhibitors; Yeast expressing alpha-synuclein, growth rescue, BacTiter-Glo, 24 h; Potency, µM (top dose mostly 46.1 µM), hits mostly activators; AID 652106, 2013; hit rate 0.14% among 370,000; also: nearly all actives have a fitted effect of over 65% in size
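Readout is rescue of growth in alpha-synuclein-expressing yeast, so inhibitors of toxicity appear as activators. Growth after 24 hr at 30 deg C in galactose medium is quantified by luminescence.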
TDP-43 yeast inh = qHTS of TDP-43 Inhibitors; TDP-43 expressing yeast growth rescue, BacTiter-Glo, 24 h; Potency, µM (top dose mostly 46.1 µM), most hits filed as activators; hit rate 1.8% among 410,000; AID 652104, 2013; also: nearly all actives have a fitted effect of over 50% in size
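Growth rescue of TDP-43-toxic yeast measured as ATP luminescence (BacTiter-Glo). Cells grown to mid-log in raffinose, induced in galactose at OD600=0.02, exposed to compound 24 hr at 30 deg C.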
Abeta rescue = qHTS for compounds that reverse cellular toxicity of Amyloid beta (A-beta) peptide in yeast: Primary Screen. hit rate 0.063% among 410,000. yeast expressing A-beta42, growth rescue, OD600, 48 h; response scale: 0% DMSO, 100% iron-clioquinol control. AID 1347071, 2019. Potency, µM (highest dose often 46.1 µM), most hits filed as activators; also: nearly all actives have a fitted effect of over 55% in size
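Yeast growth medium received pinned compounds, then yeast cells expressing toxic A-beta were added; plates incubated at 30 C for 48 hr. Growth read as absorbance at 600 nm, normalized to DMSO and equimolar FeCl3 plus clioquinol controls.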
FUS suppressor = qHTS for Suppressors of FUS Proteinopathy: Primary screen using FUS-linked yeast assay; Potency, µM (highest dose often 76.6 µM), usual class: activators; S. cerevisiae FUS-expressing, growth rescue, OD600, 24 h; hit rate 0.24% among 390,000; AID 1347120, 2019; also: nearly all actives have a fitted effect of over 55% in size
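Yeast expressing FUS under galactose induction, OD 0.005 in 2% galactose medium; compounds in a dilution series, 24 h at 30C. Growth rescue by absorbance at 600 nm; CP55940 positive control, DMSO negative.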
Numbers stand for hits; 0 = inactive; ? = inconclusive; - = no result given; [ ] = dose if it differs, or a comment. Compounds with a hit are over-represented: about 2.1% of the library has one in this group of screens. Calls follow the shape of the dose curve; as a rule, active = well fitted curve in the direction sought with a large enough effect; inconclusive = small, poorly fitted or top-dose-only effect, or another doubt; inactive = no such curve, though single readings can be large; an effect the other way counts as inactive or inconclusive.

SMILES | aSyn yeast inh | TDP-43 yeast inh | Abeta rescue | FUS suppressor
CCOC(=O)CCCNC(=O)OC1CCC12CCC(c1ccccc1)CC2 (stereo not drawn) | - | - | - | 0
COc1ccc(C2Nc3ccccc3C(=O)N2Cc2ccco2)cc1COc1c(C)cccc1C (stereo not drawn) | 0 | - | - | -
CN(CC(=O)Nc1ccc(Cl)cc1)C(=O)c1sccc1-c1ccccc1 | 0 | 22µM | ? | 0
C[C@@]12C(=O)Nc3ccc(Cl)cc3C(=O)N1[C@H]1c3ccccc3OC[C@@H]1[C@@H]2c1ccccc1 | 0 | 0 | 0 | 28.2µM
O=C(Nc1ccc2c(c1)OCO2)c1cc(C2CCCN(C(=O)C3CCCCC3)C2)on1 (stereo not drawn) | 0 | 35.5µM | 0 | 0
CCOC(=O)N1CCN(C(=O)C[C@@H]2C[C@@]3(C(=O)OCC)CCC=C3N(Cc3ccc(Cl)cc3Cl)C2=O)CC1 | 0 | 22.4µM | 0 | ?
CCc1ccc2[nH]c(=O)c(C3C(C#N)=C(N)Oc4c3ccc3cccnc43)cc2c1 (stereo not drawn) | 0 | 0 | 0 | 25µM
CC1CCc2c(sc3nnn(CC(=O)Nc4c(C(C)C)cccc4C(C)C)c(=O)c23)C1 (stereo not drawn) | - | 0 | 0 | 0
O=C(NCc1ccccc1Cl)c1cc2ccccc2o1 | - | 11µM | 0 | 0
CCn1cc(C(=O)NCCc2ccccc2C)c(=O)c2ccc(C)nc21 | 0 | 0 | 0 | 0
Cc1c(Cl)cccc1N1CC(c2nc3ccccc3n2Cc2ccccc2F)CC1=O (stereo not drawn) | - | 25µM | 0 | 0
COc1ccc(OCCn2c(=O)sc3ccccc32)cc1 | 25.1µM | 15.8µM | 0 | 0
Cc1ccc(-c2noc(-c3ccccc3NC(=O)C3CC(=O)N(c4ccccc4C)C3)n2)cc1 (stereo not drawn) | - | 0 | 0 | 0
O=C(/C=C/c1ccc(Cl)cc1Cl)N1CCN(c2ccccc2[N+](=O)[O-])CC1 | ? | 13µM | 0 | 0
O=C(O)CN1C(=O)/C(=C\c2cccc(OCc3ccc(F)cc3)c2)SC1=S | 0 | 0 | 5.01µM | 0
Fc1ccc(Sc2cc(Cl)c(-c3ccccc3)nn2)cc1 | 0 | 16µM | 0 | 0
COCCn1c(=O)sc2ccccc2c1=O | 0 | ? | 0 | 0
COc1ccc2c(c1OC)C(=O)N1N=C(c3ccc(Br)cc3)CC21 (stereo not drawn) | 0 | 20µM | 0 | 0
Cc1cccc(N2CCN(C(=O)CCn3c(=O)c4cccn4c4cccnc43)CC2)c1C | - | ? | 0 | 0
CCOc1ccccc1C(=O)N1CCC(n2nnc3cc(C)ccc32)CC1 | 0 | 17.8µM | 0 | 0
CCOc1ccc(N2CC(c3nc4ccccc4n3Cc3ccccc3F)CC2=O)cc1 (stereo not drawn) | - | 0 | 0 | 0
COc1cccc(CNC(=O)COc2ccc(C(=O)c3ccccc3)cc2)c1 | 0 | 35.5µM | ? | 0
COc1ccc(-c2onc(C)c2-c2ccc(C(=O)OC(C)C)o2)c(O)c1 | 0 | 14µM | 0 | 0
Cc1ccc(/C=C(\NC(=O)c2ccc(C)cc2)c2nc(=S)[nH][nH]2)cc1 | 0 | 20µM | 0 | 0
COc1ccc(Nc2nc(N3CCOCC3)nc(N3CCOCC3)n2)cc1Cl | 0 | 16µM | 0 | 0
SMILES | aSyn yeast inh | TDP-43 yeast inh | Abeta rescue | FUS suppressor
O=C(O)c1cc2cc(Oc3ccccc3)ccc2[nH]1 | 0 | 18µM | 0 | 0
CCOc1ccc(C2C(=O)N(C3CCCCC3)CC(=O)N2CCc2ccccc2)cc1OC (stereo not drawn) | - | 0 | 0 | 0
Cn1ccc(NC(=O)Nc2ccc(Cl)cc2Cl)n1 | 0 | 14.1µM | 0 | 0
Cn1c(NCC(O)c2ccccc2)nc2c1c(=O)n(Cc1ccc(Cl)c(Cl)c1)c(=O)n2C (stereo not drawn) | 0 | 0 | 0 | 8.91µM
COc1ccc(-c2noc(N3CCC(C(=O)N(C)c4ccccc4)CC3)n2)cc1 | 0 | 16µM | 0 | 0
CCCCOc1ccc(CNC(=O)Cc2ccc(NC(=O)N3CCCCc4ccccc43)cc2)cc1 | - | 0 | 0 | 0
CCc1ccc(C(=O)c2cn(CC(=O)NCCc3ccccc3)c3nc(C)ccc3c2=O)cc1 | - | 0 | 0 | 0
Cc1cccc(Nc2ncccc2C(=O)NCc2cccs2)c1C | 0 | 7.9µM | 0 | 0
Fc1ccc(CNc2nc(-c3ccccc3)cc(C(F)(F)F)n2)cc1 | - | 0 | 0 | 0
COc1ccccc1CNC(=O)CSc1nc(-c2ccccc2)cn1N | 0 | 0 | 0 | 0
CC(C)(C)c1ccc(C2=CC(c3ccccc3)n3ncnc3N2)cc1 (stereo not drawn) | 0 | 0 | 0 | 0
O=C(/C(=N/N=C/c1ccc(O)c(O)c1O)c1ccccc1)c1ccccc1 | 16µM | 0 | 0 | -
Cc1ccc(S(=O)(=O)Cc2ccc(C(=O)N3CCN(c4cccc(C)c4C)CC3)o2)cc1 | 0 | 22.4µM | 0 | ?
COc1cc(-c2noc(-c3ccc(N4CCOCC4)c([N+](=O)[O-])c3)n2)cc(OC)c1OC | - | 0 | 0 | 0
CCOc1ccc(-c2cn(-c3ccc(OC)cc3)c(SCC(=O)Nc3ccccc3Cl)n2)cc1 | - | 0[9.22 µM] | 0 | 0
Cc1nc2ccccn2c1C(=O)/C=C/c1cccc([N+](=O)[O-])c1 | 0 | 2.51µM | 0 | 0
c1ccc2c(c1)CCN(c1ncnc3nc[nH]c13)C2 | 0 | 0 | 0 | 0
Cc1ccccc1OCCCCn1c(C2CC(=O)N(c3ccccc3Cl)C2)nc2ccccc21 (stereo not drawn) | - | 11µM | ? | 0
O=C(COc1ccc(Cl)cc1)Nc1ccc2nc(SCC(=O)N3CCOCC3)sc2c1 | - | 0 | 0 | 0
Clc1cccc(-n2ncc3c(NCCCN4CCOCC4)ncnc32)c1 | - | 0 | 0 | 0
CCOC(=O)c1nc(NCCc2ccccc2)sc1C | 0 | 12.6µM | 0 | 0
C=CCNc1nc(-c2ccc3c(c2)OCCO3)cs1 | 0 | 0 | 0 | 0
O=C(O)CN1C(=O)/C(=C\c2cccc(OCc3ccc(Cl)cc3)c2)SC1=S | 0 | ? | ? | 0
CCC(=O)Nc1ccc(Cl)c(NC(=S)NC(=O)c2ccco2)c1 | 0 | 11.2µM | 0 | 0
O=C(NCc1cccc(Cl)c1)c1ccc2c(c1)OCCO2 | 0 | 10µM | 0 | 0
SMILES | aSyn yeast inh | TDP-43 yeast inh | Abeta rescue | FUS suppressor
CCOc1ccc(C2C=C(c3ccccc3)Nc3nnnn32)cc1 (stereo not drawn) | 0 | 0 | 0 | 0
Cc1noc(C)c1S(=O)(=O)Nc1ccc(C(=O)Nc2ccc(Br)cc2)cc1 | - | 0 | 0 | 0
Cc1ccccc1CNC(=O)c1cc2ccccc2o1 | 0 | ? | 0 | 0
COc1ccc(N2Cc3cccc(C(=O)Nc4ccc(Cl)cc4)c3C2=O)cc1 | - | 0 | 0 | 0
C=C1NN(C)C(=O)N1c1ccc(OC)cc1 | 0 | - | - | -
CC(C)c1nn2c(=O)cc(COC(=O)CNC(=O)c3ccccc3Cl)nc2s1 | - | 0 | 0 | 0
COC(=O)c1c(Oc2ccc(OC)cc2)nnc(-c2ccccc2)c1-c1ccccc1 | - | 0 | 0 | 0
COc1cccc(C(c2sc3nc(-c4ccco4)nn3c2O)N2CCN(c3ccccc3F)CC2)c1 (stereo not drawn) | - | 11µM | 0 | 8.9µM
O=C(CCn1c(=O)sc2ccccc21)Nc1nc2ccccc2s1 | 0 | 28.2µM | 0 | 0
COc1cccc(CNS(=O)(=O)/C=C/c2ccc3c(c2)OCO3)c1 | 0 | 16µM | 0 | 0
O=C(NCc1cccs1)c1cccc2c(-c3cccnc3)coc12 | 0 | 18µM | 0 | 0
COCc1cc(C)nc2c1C(=O)NC(c1ccc(C)cc1)N2Cc1ccccc1 (stereo not drawn) | - | 0[9.22 µM] | 0 | 0

From PubChem
